Data reported in PubChem BioAssay (EPA / NIEHS).
Results filed as inconclusive are left out. Where a structure was tested more than once in an assay, its records may differ in their call. Calls of active or inactive are those of the source. How the source made its calls, unless noted: active means hit-call score of the fitted dose curve at least 0.9, where 1 is the maximum; inactive means score below 0.9.

Assays:
[1] = read-out: KRT18 (gene 3875); assay: BSK_BE3C_Keratin818: BioMAP Diversity Plus: BE3C Assay for Keratin 818 Biomarker Activity (AID 2284282); details: primary human bronchial epithelial cells
Outline: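 BE3C: human bronchial epithelial primary cells, 24 h exposure, Keratin 8/18 ELISA; DMSO = negative control/baseline; cytotoxicity by parallel SRB stain (0.1% SRB after 10% TCA fixation, 560 nm).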

[2] = read-out: Matrix Metallopeptidase 9 (MMP9), MMP9 (gene 4318); assay: BSK_BE3C_MMP9: BioMAP Diversity Plus: BE3C Assay for Matrix Metallopeptidase 9 (MMP9) Biomarker Activity (AID 2284283); details: primary human bronchial epithelial cells
Outline: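 Endpoint is the ELISA MMP-9 signal in human primary bronchial epithelial cultures taken 24 h after chemical dosing. DMSO serves as negative control and baseline, with gain-of-signal fitting.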

[3] = read-out: Plasminogen activator inhibitor-1 (PAI1), SERPINE1 (gene 5054); assay: BSK_CASM3C_PAI1: BioMAP Diversity Plus: CASM3C Assay for Plasminogen activator inhibitor-1 (PAI1) Biomarker Activity (AID 2284284); details: primary human coronary artery smooth muscle cells;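 further: PAI-1 protein level measured by ELISA 24 h after dosing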
[4] = read-out: Monocyte Chemoattractant Protein-1 (MCP1), CCL2 (gene 6347); assay: BSK_hDFCGF_MCP1: BioMAP Diversity Plus: hDFCGF Assay for Monocyte Chemoattractant Protein-1 (MCP1) Biomarker Activity (AID 2284285); details: primary human foreskin fibroblasts
Outline: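 Human foreskin fibroblasts (hDFCGF system) were exposed to compound and secreted MCP-1 was measured by ELISA after 24 hours. Activity was fitted relative to DMSO. Cytotoxicity was checked by SRB total-protein staining in parallel cultures.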

[5] = read-out: Intercellular Adhesion Molecule 1 (ICAM1), ICAM1 (gene 3383); assay: BSK_hDFCGF_ICAM1: BioMAP Diversity Plus: hDFCGF Assay for Intercellular Adhesion Molecule 1 (ICAM1) Biomarker Activity (AID 2284287); details: primary human foreskin fibroblasts
Outline: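 Primary human foreskin fibroblasts (hDFCGF system) dosed with chemical; ICAM-1 quantified by ELISA at 24 h relative to DMSO. Parallel SRB total-protein staining to assess overt cytotoxicity.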

[6] = read-out: TIMP metallopeptidase inhibitor 2 (TIMP2), TIMP2 (gene 7077); assay: BSK_hDFCGF_TIMP2: BioMAP Diversity Plus: hDFCGF Assay for TIMP metallopeptidase inhibitor 2 (TIMP2) Biomarker Activity (AID 2284289); details: primary human foreskin fibroblasts
Outline: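 Primary human foreskin fibroblasts in the hDFCGF system, dosed for 24 h; TIMP-2 level measured by ELISA, fitted in the positive direction against DMSO; cytotoxicity checked in parallel by sulforhodamine B total protein staining.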

[7] = read-out: Thrombomodulin, THBD (gene 7056); assay: BSK_LPS_Thrombomodulin: BioMAP Diversity Plus: LPS Assay for Thrombomodulin Biomarker Activity (AID 2284296); details: primary human HUVEC with PBMC
Outline: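 Human umbilical vein endothelial cells co-cultured with PBMC and stimulated with LPS; cell-surface thrombomodulin measured by ELISA 24 hours after compound. Gain or loss versus DMSO; cytotoxicity checked by SRB staining in parallel cultures.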

[8] = read-out: CD69, CD69 (gene 969); assay: BSK_LPS_CD69: BioMAP Diversity Plus: LPS Assay for CD69 Biomarker Activity (AID 2284303); details: primary human HUVEC with PBMC
Outline: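 Human umbilical vein endothelial cells co-cultured with PBMC under LPS stimulation, chemical exposure 24 h; cell-surface CD69 measured by ELISA and fitted in the positive direction versus DMSO.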

[9] = IUF_NPC2c_oligodendrocyte_migration_120hr: Leibniz Research Institute for Environmental Medicine (IUF) 120-hour Neural Progenitor Cell Migration Assay for Oligodendrocyte Migration (NPC2c) (AID 2284297);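 further: O4-positive oligodendrocyte migration distance divided by radial glia migration distance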
Outline: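 Using fetal brain neural progenitor spheres differentiating in N2 medium at 37C, compounds were present for 120 h. Oligodendrocyte migration distance, normalized to radial glia migration, was measured from imaged O4 staining.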

[10] = IUF_NPC2a_radial_glia_migration_120hr: Leibniz Research Institute for Environmental Medicine (IUF) 120-hour Neural Progenitor Cell Migration Assay for Radial Glia Migration (NPC2a) (AID 2284298)
Outline: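 Exposure of 0.3 mm primary hNPC spheres runs day 0 to 120 h with a half-volume medium change at day 3. Fixed cells get Hoechst staining; high-content analysis of nuclear positions yields radial glia migration distance per well, compared against DMSO controls.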

[11] = IUF_NPC2a_radial_glia_migration_72hr: Leibniz Research Institute for Environmental Medicine (IUF) 72-hour Neural Progenitor Cell Migration Assay for Radial Glia Migration (NPC2a) (AID 2284299)
Outline: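 Migration out of plated human neural progenitor spheres is scored at 72 h as the distance in um from the sphere core edge to the edge of the migration area. Values are the mean of four manual measurements per well, normalised to DMSO.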

[12] = IUF_NPC2b_neuronal_migration_120hr: Leibniz Research Institute for Environmental Medicine (IUF) 120-hour Neural Progenitor Cell Migration Assay for Neuron Migration (NPC2b) (AID 2284300)
Outline: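 Fetal human NPC spheres migrate on PDL/laminin during 120 h compound treatment; neuronal migration distance, glia-normalized, scored versus DMSO control.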

[13] = IUF_NPC3_neuronal_differentiation_120hr: Leibniz Research Institute for Environmental Medicine (IUF) 120-hour Neuronal Differentiation Assay (NPC3) (AID 2284301)
Outline: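 Primary human fetal neural progenitor spheres (GW 16-19, 0.3 mm) plated on poly-D-lysine/laminin in N2 medium, exposed from day 0 for 120 h with half-medium refresh at day 3. TUBB3+ cells as percent of Hoechst nuclei in migration area; DMSO baseline.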

[14] = IUF_NPC4_neurite_length_120hr: Leibniz Research Institute for Environmental Medicine (IUF) 120-hour Neuronal Morphology Assay for Neurite Length (NPC4) (AID 2284302)
Outline: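 Human fetal cortex (GW 16-19) neural progenitor spheres, 0.3 mm, were plated on poly-D-lysine/laminin in N2 differentiation medium and exposed from day 0 for 120 h, half-feeding at day 3. Mean TUBB3+ neurite length (µm) came from skeletonized images, relative to DMSO.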

[15] = IUF_NPC5_oligodendrocyte_differentiation_120hr: Leibniz Research Institute for Environmental Medicine (IUF) 120-hour Oligodendrocyte Differentiation Assay (NPC5) (AID 2284304; active means hit-call score of the fitted dose curve at least 0.9, where 1 is the maximum;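 further: primary human fetal neural progenitor spheres plated to migrate and differentiate; share of O4-positive cells among Hoechst nuclei found by CNN image analysis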)
Outline: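 After plating on poly-D-lysine/laminin, fetal-derived hNPC spheres differentiated for 120 h at 37C in compound-containing N2 medium, refreshed by half on day 3. O4 immunostaining over Hoechst nuclei in the migration zone gave oligodendrocyte percentage relative to DMSO.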

[16] = IUF_NPC4_neurite_area_120hr: Leibniz Research Institute for Environmental Medicine (IUF) 120-hour Neuronal Morphology Assay for Neurite Area (NPC4) (AID 2284305; active means hit-call score of the fitted dose curve at least 0.9, where 1 is the maximum)
Outline: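 Human fetal cortex-derived neural progenitor spheres (0.3 mm, GW 16-19) plated on poly-D-lysine/laminin in N2 differentiation medium and exposed from day 0 for 120 h across 7 concentrations plus solvent control. Neurite area is mean pixel area per TUBB3-positive neuron via skeletonization, analysed relative to DMSO.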

[17] = IUF_NPC2-5_cytotoxicity_72hr: Cytotoxicity Assessment at 72 hours in the Leibniz Research Institute for Environmental Medicine (IUF) Neural Progenitor Cell Migration and Differentiation Assay for Cytotoxicity (NPC2-5) (AID 2284306; active means hit-call score of the fitted dose curve at least 0.9, where 1 is the maximum;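 further: LDH release into supernatant measured by resorufin fluorescence marking membrane damage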)
Outline: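 Human fetal (GW 16-19) neural progenitor spheres, 0.3 mm, plated on poly-D-lysine/laminin in N2 differentiation medium and exposed from day 0 to 7 concentrations plus solvent control (DMSO ≤0.1%). LDH-dependent resazurin-to-resorufin fluorescence in supernatant at 72 h.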

[18] = IUF_NPC2-5_cytotoxicity_120hr: Cytotoxicity Assessment at 120 hours in the Leibniz Research Institute for Environmental Medicine (IUF) Neural Progenitor Cell Migration and Differentiation Assay (NPC2-5) (AID 2284307; active means hit-call score of the fitted dose curve at least 0.9, where 1 is the maximum)
Outline: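 Membrane-integrity loss is quantified by LDH in supernatant after five days of exposure of migrating, differentiating human fetal NPC spheres; seven serially diluted concentrations are tested with DMSO kept at or below 0.1%.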

[19] = IUF_NPC2-5_cell_number_120hr: Cell Number Assessment at 120 hours in the Leibniz Research Institute for Environmental Medicine (IUF) Neural Progenitor Cell Migration and Differentiation Assay (NPC2-5) (AID 2284308);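 further: count of Hoechst-stained nuclei in migration zone around plated human neural progenitor spheres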
Outline: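 Seven-point serial dilutions plus solvent control were applied to plated 0.3 mm hNPC spheres at differentiation start, with medium half-replaced at day 3. Nuclei positive for Hoechst in the migration zone were enumerated at 120 h.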

[20] = IUF_NPC2-5_viability_120hr: Viability Assessment at 120 hours in the Leibniz Research Institute for Environmental Medicine (IUF) Neural Progenitor Cell Migration and Differentiation Assay (NPC2-5) (AID 2284312)
Outline: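 Human fetal (GW 16-19) neural progenitor spheres of 0.3 mm were plated on poly-D-lysine/laminin in N2 differentiation medium and exposed from day 0 for 120 h, with half-medium refresh at day 3. Viability was read as alamar blue resazurin-to-resorufin fluorescence against DMSO.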

**Q.** Which outcome [1] does the source give for `NCCNCCN` here?
**A.** inactive

**Q.** What about the outcome [2] of the same compound?
**A.** inactive

**Q.** What about the outcome [3] of the same compound?
**A.** inactive

**Q.** What about the outcome [4] of the same compound?
**A.** inactive

**Q.** What about the outcome [5] of the same compound?
**A.** inactive

**Q.** What about the outcome [6] of the same compound?
**A.** inactive

**Q.** What about the outcome [7] of the same compound?
**A.** inactive

**Q.** What about the outcome [8] of the same compound?
**A.** inactive

**Q.** With `OC1OC[C@@H](O)[C@H](O)[C@H]1O` (stereo partly specified) as the compound, how does the outcome [1] read?
**A.** inactive

**Q.** And the outcome [2]?
**A.** inactive

**Q.** And the outcome [3]?
**A.** inactive

**Q.** What about the outcome [4] of the same compound?
**A.** inactive

**Q.** What about the outcome [5] of the same compound?
**A.** inactive

**Q.** What about the outcome [6] of the same compound?
**A.** inactive

**Q.** What about the outcome [7] of the same compound?
**A.** inactive

**Q.** And the outcome [8]?
**A.** inactive

**Q.** With `Cc1cc(C2(c3cc(C)c(O)cc3C)OS(=O)(=O)c3ccccc32)c(C)cc1O` as the compound, how does the outcome [1] read?
**A.** inactive

**Q.** And the outcome [2]?
**A.** inactive

**Q.** What about the outcome [3] of the same compound?
**A.** inactive

**Q.** And the outcome [4]?
**A.** inactive

**Q.** What about the outcome [5] of the same compound?
**A.** inactive

**Q.** What about the outcome [6] of the same compound?
**A.** inactive

**Q.** And the outcome [7]?
**A.** inactive

**Q.** What about the outcome [8] of the same compound?
**A.** inactive

**Q.** For `CC[Si](OC(C)=O)(OC(C)=O)OC(C)=O`, which outcome [1] is on record?
**A.** inactive

**Q.** And the AC50 [2]?
**A.** 6.87 µM (active)

**Q.** And the outcome [2]?
**A.** inactive

**Q.** And the outcome [3]?
**A.** inactive

**Q.** What about the outcome [4] of the same compound?
**A.** inactive

**Q.** And the outcome [5]?
**A.** inactive

**Q.** And the outcome [6]?
**A.** inactive

**Q.** What about the outcome [7] of the same compound?
**A.** inactive

**Q.** And the outcome [8]?
**A.** inactive

**Q.** Which results are given for `N#Cc1ccc(CC(=NNC(=O)Nc2ccc(OC(F)(F)F)cc2)c2cccc(C(F)(F)F)c2)cc1`?
**A.** outcome [9]: inactive; outcome [10]: inactive; outcome [11]: inactive; outcome [12]: inactive; outcome [13]: inactive; outcome [14]: inactive; AC50 [15]: 0.784 µM (active); outcome [16]: inactive; outcome [17]: inactive; outcome [18]: inactive; outcome [19]: inactive; outcome [20]: inactive

**Q.** What does the source list for `CC(=O)OCCC(C)CC(C)(C)C` (stereo unspecified)?
**A.** outcome [1]: inactive; outcome [2]: inactive; outcome [3]: inactive; outcome [4]: inactive; outcome [5]: inactive; outcome [6]: inactive; outcome [7]: inactive; outcome [8]: inactive

**Q.** With `COc1cc(C=O)ccc1OC(=O)C(C)C` as the compound, how does the outcome [1] read?
**A.** inactive

**Q.** What about the outcome [2] of the same compound?
**A.** inactive

**Q.** What about the outcome [3] of the same compound?
**A.** inactive

**Q.** What about the outcome [4] of the same compound?
**A.** inactive

**Q.** And the outcome [5]?
**A.** inactive

**Q.** And the outcome [6]?
**A.** inactive

**Q.** And the outcome [7]?
**A.** inactive

**Q.** What about the outcome [8] of the same compound?
**A.** inactive
